# According to ChEMBL document CHEMBL1961873, “Compounds: GSK PKIS; Assays: Nanosyn kinase panel” (2012):
# Several values for one entry are separate records, joined by “and”; a condition that tells them apart may be missing. Equal entries are not always repeated.
# What was measured:
# [1] = target: Sphingosine kinase 1 (Homo sapiens) (UniProt Q9NYA1); conditions: at 1 µM;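 note: mean SPHK1 inhibition value reported from the GSK PKIS kinase panel screen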
# [2] = target: T1, Sphingosine kinase 2 (Homo sapiens) (UniProt Q9NRA0); conditions: at 0.1 µM
# T1 sequence (whole entry): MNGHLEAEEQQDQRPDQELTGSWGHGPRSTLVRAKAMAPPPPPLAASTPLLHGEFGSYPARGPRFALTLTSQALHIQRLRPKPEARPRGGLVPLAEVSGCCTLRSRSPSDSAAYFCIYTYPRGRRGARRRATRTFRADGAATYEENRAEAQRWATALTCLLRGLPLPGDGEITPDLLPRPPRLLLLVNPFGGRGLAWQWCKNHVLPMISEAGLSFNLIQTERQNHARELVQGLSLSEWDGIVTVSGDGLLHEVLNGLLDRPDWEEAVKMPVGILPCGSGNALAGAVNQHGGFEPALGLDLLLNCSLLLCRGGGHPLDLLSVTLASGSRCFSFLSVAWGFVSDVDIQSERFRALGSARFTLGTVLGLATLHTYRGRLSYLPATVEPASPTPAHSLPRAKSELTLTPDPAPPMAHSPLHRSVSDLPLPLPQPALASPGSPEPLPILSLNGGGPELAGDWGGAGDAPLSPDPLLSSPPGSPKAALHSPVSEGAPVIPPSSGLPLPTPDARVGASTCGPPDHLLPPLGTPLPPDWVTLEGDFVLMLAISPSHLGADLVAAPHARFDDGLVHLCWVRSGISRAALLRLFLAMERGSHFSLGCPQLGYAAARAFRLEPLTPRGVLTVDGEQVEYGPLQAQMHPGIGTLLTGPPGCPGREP
# [3] = target: T1, Sphingosine kinase 2 (Homo sapiens); conditions: at 1 µM
# [4] = target: Casein kinase II subunit alpha (Homo sapiens) (UniProt P68400); conditions: at 0.1 µM
# Chain of Casein kinase II subunit alpha (Homo sapiens) (P68400 whole entry, looked up): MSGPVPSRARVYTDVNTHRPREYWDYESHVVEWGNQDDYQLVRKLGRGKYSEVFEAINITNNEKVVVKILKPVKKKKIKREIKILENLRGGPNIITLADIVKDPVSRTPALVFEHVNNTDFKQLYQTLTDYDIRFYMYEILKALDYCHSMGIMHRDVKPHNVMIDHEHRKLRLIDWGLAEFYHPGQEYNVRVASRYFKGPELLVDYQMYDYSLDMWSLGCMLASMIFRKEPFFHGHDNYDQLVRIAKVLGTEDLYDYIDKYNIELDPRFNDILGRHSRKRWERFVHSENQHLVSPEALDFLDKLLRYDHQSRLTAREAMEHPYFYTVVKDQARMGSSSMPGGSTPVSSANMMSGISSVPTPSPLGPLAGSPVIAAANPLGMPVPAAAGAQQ
# [5] = target: Casein kinase II subunit alpha (Homo sapiens) (UniProt P68400); conditions: at 1 µM
# [6] = target: T2, Inhibitor of nuclear factor kappa-B kinase subunit alpha (Homo sapiens) (UniProt O15111); conditions: at 0.1 µM
# T2 sequence (whole entry): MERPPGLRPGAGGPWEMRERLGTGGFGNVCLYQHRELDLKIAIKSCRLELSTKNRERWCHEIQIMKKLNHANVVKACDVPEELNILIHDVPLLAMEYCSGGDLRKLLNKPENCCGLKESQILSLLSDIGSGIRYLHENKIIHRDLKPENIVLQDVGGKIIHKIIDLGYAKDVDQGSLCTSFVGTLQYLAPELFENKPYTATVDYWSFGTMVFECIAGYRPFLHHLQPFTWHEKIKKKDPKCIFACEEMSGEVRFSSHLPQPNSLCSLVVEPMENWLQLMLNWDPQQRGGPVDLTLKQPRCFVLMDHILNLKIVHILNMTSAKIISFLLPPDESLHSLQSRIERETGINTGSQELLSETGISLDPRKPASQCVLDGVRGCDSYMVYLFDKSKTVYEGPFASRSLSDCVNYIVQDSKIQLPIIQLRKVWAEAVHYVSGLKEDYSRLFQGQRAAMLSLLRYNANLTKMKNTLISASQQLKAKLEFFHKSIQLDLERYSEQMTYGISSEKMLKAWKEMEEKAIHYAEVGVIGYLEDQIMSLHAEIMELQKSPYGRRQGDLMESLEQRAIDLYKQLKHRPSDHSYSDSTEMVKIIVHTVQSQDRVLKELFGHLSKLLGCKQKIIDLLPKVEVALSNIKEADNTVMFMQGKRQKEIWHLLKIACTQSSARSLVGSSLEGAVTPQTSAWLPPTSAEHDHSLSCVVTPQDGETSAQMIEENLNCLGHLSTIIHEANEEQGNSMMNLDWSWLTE
# [7] = target: T2, Inhibitor of nuclear factor kappa-B kinase subunit alpha (Homo sapiens); conditions: at 1 µM
# [8] = target: T3, Inhibitor of nuclear factor kappa-B kinase subunit beta (Homo sapiens) (UniProt O14920); conditions: at 0.1 µM
# T3 sequence (whole entry): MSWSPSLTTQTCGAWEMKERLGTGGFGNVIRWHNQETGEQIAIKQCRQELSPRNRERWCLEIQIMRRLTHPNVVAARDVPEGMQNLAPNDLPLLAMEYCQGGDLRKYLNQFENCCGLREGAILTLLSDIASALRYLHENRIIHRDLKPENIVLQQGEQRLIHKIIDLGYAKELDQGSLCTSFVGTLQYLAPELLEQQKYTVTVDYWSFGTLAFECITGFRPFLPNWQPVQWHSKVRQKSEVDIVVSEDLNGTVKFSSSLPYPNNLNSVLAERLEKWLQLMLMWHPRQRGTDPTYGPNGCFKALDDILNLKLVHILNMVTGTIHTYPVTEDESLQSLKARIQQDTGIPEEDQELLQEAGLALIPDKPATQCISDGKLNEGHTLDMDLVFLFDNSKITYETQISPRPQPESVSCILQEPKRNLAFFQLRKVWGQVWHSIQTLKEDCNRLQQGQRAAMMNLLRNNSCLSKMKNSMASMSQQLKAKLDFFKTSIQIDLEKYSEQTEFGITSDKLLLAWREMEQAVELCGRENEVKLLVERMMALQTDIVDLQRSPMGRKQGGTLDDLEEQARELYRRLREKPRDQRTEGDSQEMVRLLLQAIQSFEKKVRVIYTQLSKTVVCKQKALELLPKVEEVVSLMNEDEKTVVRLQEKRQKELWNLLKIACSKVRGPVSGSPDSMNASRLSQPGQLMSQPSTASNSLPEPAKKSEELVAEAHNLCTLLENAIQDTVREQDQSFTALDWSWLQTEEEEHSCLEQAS
# [9] = target: T3, Inhibitor of nuclear factor kappa-B kinase subunit beta (Homo sapiens); conditions: at 1 µM
# [10] = target: T4, Inhibitor of nuclear factor kappa-B kinase subunit epsilon (Homo sapiens) (UniProt Q14164); conditions: at 0.1 µM
# T4 sequence (whole entry): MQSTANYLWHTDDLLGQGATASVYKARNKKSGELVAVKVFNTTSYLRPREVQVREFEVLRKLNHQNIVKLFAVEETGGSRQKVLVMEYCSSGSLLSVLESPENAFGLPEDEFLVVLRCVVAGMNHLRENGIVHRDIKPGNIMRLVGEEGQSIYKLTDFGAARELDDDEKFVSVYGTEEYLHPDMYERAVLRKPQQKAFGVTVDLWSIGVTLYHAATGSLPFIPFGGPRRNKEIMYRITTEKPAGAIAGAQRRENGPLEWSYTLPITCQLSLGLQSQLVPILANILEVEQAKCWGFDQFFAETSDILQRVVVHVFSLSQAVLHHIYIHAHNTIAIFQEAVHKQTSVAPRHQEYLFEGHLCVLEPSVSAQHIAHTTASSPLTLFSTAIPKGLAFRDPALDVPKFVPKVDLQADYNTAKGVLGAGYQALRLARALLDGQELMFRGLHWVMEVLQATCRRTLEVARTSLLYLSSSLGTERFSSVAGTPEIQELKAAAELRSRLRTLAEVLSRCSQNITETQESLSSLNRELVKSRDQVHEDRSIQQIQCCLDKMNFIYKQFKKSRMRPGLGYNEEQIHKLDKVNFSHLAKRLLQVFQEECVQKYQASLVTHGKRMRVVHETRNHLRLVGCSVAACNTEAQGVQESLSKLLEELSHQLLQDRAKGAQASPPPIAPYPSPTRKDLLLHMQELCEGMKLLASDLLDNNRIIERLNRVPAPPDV
# [11] = target: T4, Inhibitor of nuclear factor kappa-B kinase subunit epsilon (Homo sapiens); conditions: at 1 µM
# [12] = target: T5, Serine/threonine-protein kinase Nek1 (Homo sapiens) (UniProt Q96PY6); conditions: at 0.1 µM
# T5 sequence (whole entry): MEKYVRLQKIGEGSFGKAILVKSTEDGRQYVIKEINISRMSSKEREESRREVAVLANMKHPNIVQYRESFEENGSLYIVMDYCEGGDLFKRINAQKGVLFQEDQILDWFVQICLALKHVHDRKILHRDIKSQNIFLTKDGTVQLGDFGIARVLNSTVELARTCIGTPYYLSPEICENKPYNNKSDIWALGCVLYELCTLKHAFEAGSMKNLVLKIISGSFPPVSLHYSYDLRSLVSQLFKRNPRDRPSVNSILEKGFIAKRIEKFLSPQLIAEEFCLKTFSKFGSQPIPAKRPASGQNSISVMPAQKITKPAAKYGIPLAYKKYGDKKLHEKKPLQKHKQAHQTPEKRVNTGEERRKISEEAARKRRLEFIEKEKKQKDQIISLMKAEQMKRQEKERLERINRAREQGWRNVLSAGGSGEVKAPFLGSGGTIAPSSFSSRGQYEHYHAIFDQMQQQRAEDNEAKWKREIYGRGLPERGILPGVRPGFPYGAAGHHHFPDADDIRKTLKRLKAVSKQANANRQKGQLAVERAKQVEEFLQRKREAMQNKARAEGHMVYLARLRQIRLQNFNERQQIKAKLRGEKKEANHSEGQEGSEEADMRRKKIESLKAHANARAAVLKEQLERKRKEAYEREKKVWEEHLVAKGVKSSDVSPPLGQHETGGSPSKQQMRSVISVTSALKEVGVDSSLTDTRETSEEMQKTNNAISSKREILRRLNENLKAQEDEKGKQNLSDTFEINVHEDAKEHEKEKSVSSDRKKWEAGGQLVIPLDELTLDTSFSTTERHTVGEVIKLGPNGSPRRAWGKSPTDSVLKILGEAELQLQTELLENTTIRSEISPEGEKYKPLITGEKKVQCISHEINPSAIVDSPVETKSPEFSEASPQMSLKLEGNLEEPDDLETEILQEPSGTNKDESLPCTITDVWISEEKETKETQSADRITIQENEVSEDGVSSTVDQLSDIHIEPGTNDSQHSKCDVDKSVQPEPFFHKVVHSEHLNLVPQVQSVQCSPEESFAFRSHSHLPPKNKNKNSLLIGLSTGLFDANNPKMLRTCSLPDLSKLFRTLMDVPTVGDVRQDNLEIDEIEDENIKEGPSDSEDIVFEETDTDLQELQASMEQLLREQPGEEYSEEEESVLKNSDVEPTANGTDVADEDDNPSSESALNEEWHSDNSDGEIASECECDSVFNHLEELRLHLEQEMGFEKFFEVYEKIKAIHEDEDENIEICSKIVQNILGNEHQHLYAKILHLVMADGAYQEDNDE
# [13] = target: T5, Serine/threonine-protein kinase Nek1 (Homo sapiens); conditions: at 1 µM
# [14] = target: T6, Serine/threonine-protein kinase Nek2 (Homo sapiens) (UniProt P51955); conditions: at 0.1 µM
# T6 sequence (whole entry): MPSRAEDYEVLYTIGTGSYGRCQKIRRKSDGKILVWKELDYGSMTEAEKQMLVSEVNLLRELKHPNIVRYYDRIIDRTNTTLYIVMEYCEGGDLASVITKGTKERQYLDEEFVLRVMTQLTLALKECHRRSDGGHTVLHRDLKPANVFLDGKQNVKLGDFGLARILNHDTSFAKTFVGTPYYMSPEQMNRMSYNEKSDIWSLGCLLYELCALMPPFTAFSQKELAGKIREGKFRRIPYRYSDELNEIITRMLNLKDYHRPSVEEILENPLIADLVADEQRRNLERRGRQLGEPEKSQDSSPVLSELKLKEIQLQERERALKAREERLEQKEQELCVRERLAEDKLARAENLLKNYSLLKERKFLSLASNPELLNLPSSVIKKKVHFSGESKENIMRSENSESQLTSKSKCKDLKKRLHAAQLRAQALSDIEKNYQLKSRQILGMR
# [15] = target: T6, Serine/threonine-protein kinase Nek2 (Homo sapiens); conditions: at 1 µM
# [16] = target: Serine/threonine-protein kinase Nek6 (Homo sapiens) (UniProt Q9HC98); conditions: at 0.1 µM
# Chain of Serine/threonine-protein kinase Nek6 (Homo sapiens) (Q9HC98 whole entry): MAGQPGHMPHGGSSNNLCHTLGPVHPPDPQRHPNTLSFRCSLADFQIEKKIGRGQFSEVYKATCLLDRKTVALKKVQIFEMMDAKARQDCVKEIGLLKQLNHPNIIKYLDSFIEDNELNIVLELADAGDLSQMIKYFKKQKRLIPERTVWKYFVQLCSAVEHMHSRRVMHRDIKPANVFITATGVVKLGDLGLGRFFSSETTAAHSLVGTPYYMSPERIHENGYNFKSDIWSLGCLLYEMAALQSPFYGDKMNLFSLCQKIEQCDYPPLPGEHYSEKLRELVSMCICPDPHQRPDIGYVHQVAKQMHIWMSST
# [17] = target: Serine/threonine-protein kinase Nek6 (Homo sapiens) (UniProt Q9HC98); conditions: at 1 µM
# [18] = target: Serine/threonine-protein kinase Nek7 (Homo sapiens) (UniProt Q8TDX7); conditions: at 0.1 µM
# Chain of Serine/threonine-protein kinase Nek7 (Homo sapiens) (Q8TDX7 whole entry, looked up): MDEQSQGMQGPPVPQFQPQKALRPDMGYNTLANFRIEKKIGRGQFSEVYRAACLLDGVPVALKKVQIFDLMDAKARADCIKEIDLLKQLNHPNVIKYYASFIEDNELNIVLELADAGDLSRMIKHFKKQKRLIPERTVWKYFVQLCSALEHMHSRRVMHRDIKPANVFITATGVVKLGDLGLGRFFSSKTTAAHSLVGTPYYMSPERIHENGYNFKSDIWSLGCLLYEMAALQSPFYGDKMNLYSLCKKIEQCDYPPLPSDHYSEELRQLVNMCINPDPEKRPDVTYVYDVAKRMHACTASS
# [19] = target: Serine/threonine-protein kinase Nek7 (Homo sapiens) (UniProt Q8TDX7); conditions: at 1 µM
# [20] = target: T7, Serine/threonine-protein kinase Nek9 (Homo sapiens) (UniProt Q8TD19); conditions: at 0.1 µM;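 note: reported value is the mean percent inhibition of NEK9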
# T7 sequence (whole entry): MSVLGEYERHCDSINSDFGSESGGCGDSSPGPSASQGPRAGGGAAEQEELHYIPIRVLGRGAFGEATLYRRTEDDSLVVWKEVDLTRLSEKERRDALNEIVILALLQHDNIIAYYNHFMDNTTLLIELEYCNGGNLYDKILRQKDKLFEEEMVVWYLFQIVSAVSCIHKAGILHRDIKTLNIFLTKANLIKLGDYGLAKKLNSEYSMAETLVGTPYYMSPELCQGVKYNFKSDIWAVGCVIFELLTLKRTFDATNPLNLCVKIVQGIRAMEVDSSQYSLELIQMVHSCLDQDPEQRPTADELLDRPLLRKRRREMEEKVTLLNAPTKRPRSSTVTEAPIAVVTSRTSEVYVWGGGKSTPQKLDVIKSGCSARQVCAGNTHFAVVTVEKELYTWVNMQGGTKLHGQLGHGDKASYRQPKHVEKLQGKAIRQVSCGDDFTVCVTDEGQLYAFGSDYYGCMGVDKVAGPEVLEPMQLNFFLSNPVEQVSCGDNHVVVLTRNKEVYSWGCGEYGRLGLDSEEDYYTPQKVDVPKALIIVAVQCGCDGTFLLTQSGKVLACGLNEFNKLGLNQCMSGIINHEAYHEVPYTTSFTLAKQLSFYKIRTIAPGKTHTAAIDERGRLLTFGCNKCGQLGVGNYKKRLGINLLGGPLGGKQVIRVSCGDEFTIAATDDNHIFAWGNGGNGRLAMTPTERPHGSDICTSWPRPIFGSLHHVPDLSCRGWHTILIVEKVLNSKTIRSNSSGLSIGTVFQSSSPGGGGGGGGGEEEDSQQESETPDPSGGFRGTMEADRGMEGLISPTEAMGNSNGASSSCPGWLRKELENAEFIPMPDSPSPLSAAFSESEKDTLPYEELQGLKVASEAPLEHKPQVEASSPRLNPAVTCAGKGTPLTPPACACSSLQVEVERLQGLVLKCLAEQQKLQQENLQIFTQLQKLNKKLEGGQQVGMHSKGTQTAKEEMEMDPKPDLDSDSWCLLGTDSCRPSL
# Chain of Sphingosine kinase 1 (Homo sapiens) (Q9NYA1 whole entry): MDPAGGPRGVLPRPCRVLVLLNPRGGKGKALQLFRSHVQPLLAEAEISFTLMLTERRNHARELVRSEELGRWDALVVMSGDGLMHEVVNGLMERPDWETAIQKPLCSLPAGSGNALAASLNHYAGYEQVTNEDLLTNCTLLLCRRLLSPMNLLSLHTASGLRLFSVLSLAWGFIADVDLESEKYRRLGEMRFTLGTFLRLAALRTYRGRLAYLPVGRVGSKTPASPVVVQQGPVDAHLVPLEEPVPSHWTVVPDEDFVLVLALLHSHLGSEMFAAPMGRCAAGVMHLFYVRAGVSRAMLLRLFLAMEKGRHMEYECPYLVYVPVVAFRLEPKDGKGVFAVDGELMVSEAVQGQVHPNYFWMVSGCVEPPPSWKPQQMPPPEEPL
compound,measurement,setting,value
Nc1nonc1-c1nc2cnccc2n1C1CC1,inhibition,[1],-2.58% and -3.16%
same,inhibition,[2],0.27% and 0.67%
same,inhibition,[3],0.49% and 1.53%
same,inhibition,[4],1.54% and 1.55%
same,inhibition,[5],1.9% and 1.11%
same,inhibition,[6],6.14% and 3.82%
same,inhibition,[7],1.6% and 3.39%
same,inhibition,[8],4.31% and 2.15%
same,inhibition,[9],1.3% and 3.29%
same,inhibition,[10],3.18% and 3.84%
same,inhibition,[11],11.3% and 10.2%
same,inhibition,[12],1.72% and 1.48%
same,inhibition,[13],6.39% and 2.72%
same,inhibition,[14],5.51% and 2.84%
same,inhibition,[15],4.67% and 4.04%
same,inhibition,[16],3.25% and -0.01%
same,inhibition,[17],-0.06% and 2.15%
same,inhibition,[18],3.77% and 4.5%
same,inhibition,[19],2.89% and 3.28%
same,inhibition,[20],8.67% and 3.36%
